CatG inh: inhibitors of human cathepsin G; P08311; purified enzyme, AMC-tetrapeptide fluorescence, pooled mixtures; inhibition, % at 5 µM (by protocol); 62,000 tested, 0.2% active;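 active means inhibition above 20% in each of the two mixture wells holding the compound; inactive means inhibition of 20% or less in either well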;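 further: 0% = enzyme control without mixture and 100% = blank lacking enzyme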
FXIa inh mix: factor XIa (human) inhibition, mixture screen | purified FXIa, fluorogenic substrate, pooled mixtures | inhibition, % at 5 µM | 62,000 tested, 0.19% active | AID 680;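 further: each value is inhibition by a whole ten-compound pool holding the compound; 0% = enzyme with no mixture and 100% = wells lacking enzyme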
FXIIa inh mix: blocks human factor XIIa in pooled compound mixtures; P00748; purified FXIIa, fluorogenic substrate; inhibition, % at 5 µM; 62,000 tested, 0.2% active;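 further: 0% = enzyme without compound and 100% = no enzyme blank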
C1s block: blocks human complement C1s protease activity | 62,000 tested, 0.16% active | AID 538 | P09871 | mean inhibition % of two 10-compound mixtures (active compounds read high), % at 5 µM (by protocol) | purified C1s, fluorogenic AMC substrate, pooled mixtures;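 active means inhibition above 20% in each of the two 10-compound mixture wells holding the compound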;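 further: 0% = enzyme wells lacking compound mixture and 100% = no-enzyme blank wells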
* = called active by the depositor. Only some compounds are listed: those with a hit (about 0.5% of all), similar ones and a draw of the others. Unless noted, no stated cut-off is given here; in the data, active means inhibition above about 20% (passing the limit was not always enough); inactive means the rest.

SMILES | CatG inh | FXIa inh mix | FXIIa inh mix | C1s block
COc1ccc(-n2c(CNC(=O)c3ccc(S(=O)(=O)N4CCCC4)cc3)n[nH]c2=S)cc1 | 6 | -5 | 22* | 1
O=C(Nc1ccccn1)c1cccc(S(=O)(=O)N2CCOCC2)c1 | 12 | 9 | 10 | 16
CN(C)CCNC(=O)c1cc2ccccc2oc1=O | 13 | 3 | 21* | 11
CCCCC(=O)Nc1ccc(NC(=O)c2cccnc2)cn1 | 9 | 6 | -15 | 21*
O=C(C1CCN(S(=O)(=O)c2cccc3cccnc23)CC1)N1CCN(c2ccc(Cl)cc2)CC1 | 6 | 2 | 7 | 4
CN(C)c1oc(-c2ccc(OCc3ccccc3)cc2)nc1C#N | 8 | 23* | 6 | 14
Cc1ccc(Cn2ncc3c(N4CCN(c5ccccc5C)CC4)ncnc32)cc1 | 20 | 13 | 4 | 22*
CCCCn1c(SCC(=O)NC(C)(C)C)nnc1-c1ccco1 | 11 | 3 | 21* | 38
COc1ccccc1-c1c(C#N)c(SCC(=O)N2CCCC2)nc(C)c1C(N)=O | 25* | 7 | -18 | 11
Cc1nn(-c2ccccc2)c(Cl)c1C(=O)Nc1nnc(C2CCCC2)s1 | 12 | -2 | 2 | 18
Cc1cc(-c2ccccc2C(=O)O)on1 | -6 | -8 | 12 | -71

Bioassay records deposited in PubChem BioAssay by PCMD.
